High-throughput results from PubChem.
TTR transcr act: activators of transthyretin transcription; SH-SY5Y TTR promoter Gaussia luciferase, luminescence; 100% = recombinant luciferase protein wells; activation, % at 16.7 µM; actives 1.3% (n = 92,000); AID 1117267;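 active = activation above the mean of all tested compounds plus 3 SD, cut at about 9.5% in these data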;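 note: cells exposed to compounds for one day before reading; 0% = median of all test compound wells on the plate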
TTR inh HuH7: HuH7 TTR transcription inhibition, counter-screen. shares compounds with TTR transcr act. HuH7 TTR promoter-Gaussia luciferase reporter, luminescence. inhibition, % at 16.7 µM. actives 4% (n = 1,100). AID 1117279;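 active = average inhibition above the solvent-only control wells' mean plus 3 SD, cut at about 15% in these data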;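 note: 0% = cells with DMSO only and 100% = cells with inhibitor control FD; inhibitors lower well luminescence so higher value means more inhibition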
TTR up confirm: human TTR transcription activation, confirmation; shares compounds with TTR transcr act; SHSY5Y TTR promoter Gaussia luciferase, luminescence; 100% = purified Lucia enzyme wells, no cells; activation, % at 16.7 µM; 1,100 tested, under 10 active; AID 1117280;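 active = mean activation above a set limit taken from the earlier primary screen, cut at about 11% in these data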;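 note: 0% = DMSO-treated cells and 100% = recombinant Lucia luciferase without cells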
* = called active by the depositor; ! = repeats disagree. Only a selection was taken, and hits are over-represented in it overall.

SMILES | TTR transcr act | others
O=C(Nc1ccc2ncccc2c1)c1ccccc1Cl | 11* | TTR inh HuH7=-7;TTR up confirm=-1
COc1ccc(S(=O)(=O)N2CCCOC2CNC(=O)C(=O)NCc2ccccn2)cc1 (stereo not given) | 24* | TTR inh HuH7=-10;TTR up confirm=-1
CCCCN1CCS(=O)(=O)N(Cc2cn(Cc3ccccc3Br)nn2)C(C(=O)OC)C1 (stereo not given) | -1
COc1ccc2cc(-c3cn(C(=O)N(c4ccccc4)c4ccccc4)nn3)ccc2c1 | -2
Cc1ccc([C@H]2C(C(=O)O)=CC[C@@H](c3cccc(C)c3)N2S(=O)(=O)c2ccc(C)cc2)cc1 | 4
COc1ccc(-c2nc3cc(C)c(Br)c(C)n3c2CC2CCCCC2)cc1OC | 2
O=C(CN1C(=O)C2CC=CCC2C1=O)N1CCN(c2ccc([N+](=O)[O-])cc2)CC1 (stereo not given) | -1
CCCCNCc1cc(OC)c(OCC(N)=O)cc1Br | 1
C/C(=N/NC(=O)c1cccs1)c1cccs1 | 1
O=C(Cn1cnc2c(nnn2Cc2ccc(F)cc2)c1=O)NCc1ccc(F)cc1 | 1
O=S(=O)(N[C@H]1CCCC[C@@H]1N1CCOCC1)c1ccc(Cl)cc1 | 0
COc1ccc(C(=O)Nc2ccc(C)cn2)c(OC)c1 | -3
O=[N+]([O-])c1ccc2nc(CNc3nc(N4CCOCC4)nc4c3ncn4-c3ccsc3)[nH]c2c1 | 2
COc1cccc(NC(=O)Nc2c(-c3ccc(C(F)(F)F)cc3)nc3ncccn23)c1 | -1
Clc1ccccc1OCc1nc(-c2ccc(Br)o2)no1 | 1
C#CCN1C(=O)[C@@](O)(c2cccn2C)c2cc(F)ccc21 | -1
CC(C)(C)S(=O)N1Cc2cc(CO)cc(-c3ccccc3)c2[C@H]1CCO (stereo not given in full) | 0
Cc1ccc(S(=O)(=O)N2[C@@H](c3ccccc3F)C(C(=O)O)=CC[C@H]2c2cccs2)cc1 | 13* | TTR inh HuH7=-1;TTR up confirm=2
COC(=O)C1=C(N)Oc2cc(C)n(Cc3cccnc3)c(=O)c2C1c1ccc(OC)c(OC)c1 (stereo not given) | 18* | TTR inh HuH7=-9;TTR up confirm=0
CCOC(=O)[C@]12CCCC=C1N(Cc1ccccc1)C(=O)[C@H](CC(=O)NCc1ccc(OC)c(OC)c1)C2 | -2
CCOc1ccc(NC(=O)C2Cc3ccccc3CN2S(=O)(=O)CC)cc1 (stereo not given) | 20* | TTR inh HuH7=-14;TTR up confirm=0
Cc1cc(C)c(CN2CCN(C(=O)Cn3cc(C)c(=O)[nH]c3=O)CC2)c(C)c1 | -1
COc1ccc(S(=O)(=O)N2CCOCC2)cc1C(=O)Nc1cccc(C(=O)NC2CC2)c1 | 13* | TTR inh HuH7=-8;TTR up confirm=2
COc1cccc(-c2cc3nc(-c4ccco4)cc(N4CCN(C(C)=O)CC4)n3n2)c1 | -2
Cc1nc2c(C)cccc2c2c1COC2 | -1
SMILES | TTR transcr act | others
Cc1ccc(F)cc1NC(=O)c1cccc2nccnc12 | -2
CCN1CCCCC(NC(C)=O)C1=O (stereo not given) | 0
C[C@H](CO)N1C[C@H](C)[C@H](CN(C)C(=O)c2ccncc2)OCc2cnnn2CCCC1=O | 18* | TTR inh HuH7=-8;TTR up confirm=0
CCC[C@H]1[C@@H](OC(=O)NCc2ccccc2)CC[C@@]23CCCN2C(=O)CCC[C@@H]13 | 3
CC1CCC2(CC1)CCC2NCc1ccc(Cl)cc1 (stereo not given) | 0
COCCNC(=O)C1c2cc(OC)c(OC)cc2C(=O)N(C)C1c1cccnc1 (stereo not given) | 3
CC1(C)OC2OC(C3COC(=O)O3)C(OC(=O)c3ccccc3)C2O1 (stereo not given) | 25* | TTR inh HuH7=-7;TTR up confirm=-1
O=C(NCc1ccccn1)[C@@H]1CCCN1C(=O)[C@@H]1CCCN1C(=O)c1cccs1 | 3
Cc1cccc(C(=O)Nc2nc3ncccn3c2-c2ccc(F)cc2)c1 | 5
CN(C)S(=O)(=O)c1cc(NC(=O)CSc2cccc[n+]2[O-])ccc1Cl | 1
Cc1cc(C(=O)N2CCc3ccccc32)n(-c2ccccc2)n1 | 10* | TTR inh HuH7=21*;TTR up confirm=11*
NC1=NC(=O)/C(=C/c2ccccc2OCC(=O)Nc2ccc(F)cc2)S1 | 9.9* | TTR inh HuH7=5;TTR up confirm=0
O=C(NCCc1ccccc1)OCc1cn(Cc2cc(F)ccc2F)nn1 | 1
CCCC(C)C(=O)NC1CCCCN(Cc2ccc(C)cc2)C1=O (stereo not given) | -2
CCOC(=O)c1c(C=O)c(C)n(Cc2ccc(Cl)cc2)c1C | -3
CC(=O)c1ccn(S(=O)(=O)c2ccc(Cl)cc2)c1 | 2
O=C(O)c1cc([N+](=O)[O-])ccc1-c1ccc([N+](=O)[O-])cc1C(=O)O | 0
CCN(CC)C(=O)C1=C(C)N(Cc2ccc(OC)cc2)C(=O)C(CC(=O)NCc2cccc3ccccc23)C1 (stereo not given) | 2
O=C(O)CNC(=O)C1(N2C(=O)c3ccccc3C2=O)CCCC1 | 0
COCCCNC(=O)/C=C/[C@H]1O[C@@H](n2cnc3c(NC(=O)c4ccccc4)ncnc32)[C@H](O)[C@@H]1O | 3
C[C@H]1[C@H](NC(=O)c2ccc(C(C)(C)C)cc2)CC[C@@]23CCCN2C(=O)CCC[C@@H]13 | 1
Nc1sccc1C(=O)c1ccccc1 | 9.9* | TTR inh HuH7=-6;TTR up confirm=-1
O=C(NCCCc1ccccc1)OC1CC2CC1[C@H]1CCCCN1[C@H]2Cc1ccccc1 (stereo not given in full) | -1
O=C(NCc1ccc(C(F)(F)F)cc1)O[C@H]1CC[C@@]23CCCN2C(=O)CCC[C@H]3C1 | -2
C#CCOCCOCCOCCNc1nc(N2CCN(C(=O)[C@H](CO)n3cc([C@@H](N)C(C)C)nn3)CC2)nc(N2CCN(C(=O)[C@H](CCCCN)n3cc([C@@H](N)[C@H](C)CC)nn3)CC2)n1 | 19* | TTR inh HuH7=-4;TTR up confirm=1
SMILES | TTR transcr act | others
CC1(C)N=C(N)N=C(N)N1c1cccc(C#N)c1 | 0
O=C(O)CCN1C(=O)NC2(CCCC2)C1=O | 17*
CC(=O)c1cc(-c2cccc([N+](=O)[O-])c2)c(=O)n2c1CCC2 | 3
CCc1ccc(CCNC(=O)OC2CC3CC2[C@H]2CCCCN2C3)cc1 (stereo not given in full) | 3
CNS(=O)(=O)/C=C/c1ccccc1CCNC(=O)OC(C)(C)C | 2
C[C@H]1CN=C(N(C)C)N1CCC1CCCC1 | -2
COc1cc(OC)cc(C(=O)N2CCN(C3CCCCC3)CC2)c1 | 6
S=c1[nH]nc(COc2ccccc2)n1/N=C/C=C/c1ccco1 | 3
S=c1[nH]nc(-c2cc(-c3ccccc3)n[nH]2)n1/N=C/c1cccs1 | 0
CCCn1nnc(NC(=O)c2ccc(Br)cc2)n1 | -3
CCN1CCCCC(NC(=O)Cc2ccccc2)C1=O (stereo not given) | 2
O=C(OCc1ccccc1)[C@H](Cc1ccccc1)NC(=O)[C@@H]1CC=C[C@@H]2CCN(C3CCCCC3)C(=O)[C@@H]21 | 0
c1ccc2c(c1)ncn2-c1cncnc1 | 0
COc1cccc(Cn2ncc3c4sc(S(C)=O)cc4n(C)c3c2=O)c1 (stereo not given) | 5
CCC(=O)Nc1cc(C)c(NC(=O)C23CC4CC(CC(C4)C2)C3)cn1 | 9.9* | TTR inh HuH7=-17;TTR up confirm=0
CC(C)OC(=O)CSc1nc2ncc(Cl)cc2[nH]1 | 0
